Measurements as given in the supplement of paper PMC6555819.

Tests used:
Test in all cases: PBM binding z-score (relative to random genomic background probes); higher = stronger binding; sequences stand for … in GC…GCGATTGACAGCGTAGAATGAAGG
[1] = test system: RARb homodimer (NR concentration 270 nM)
Procedure, shortened: (§1)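 Binding z-scores were set against random background probes. The data came from custom Agilent 4×180K protein-binding microarrays carrying double-stranded probes with 34-nt variable regions, incubated 1 h with ligand-free nuclear receptor dimers. Partner-specific antibodies detected binding, and scanned fluorescence was regression-normalized.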

[2] = test system: RARg:RXRa (NR concentration 270 nM, RXRa partner concentration 90 nM)
Procedure, shortened: as §1

[3] = test system: RARg homodimer (NR concentration 270 nM)
Procedure, shortened: as §1

[4] = test system: RXRa DBDmut IVT, anti-RXR (DBD mutation: RXRa K156A/R161A, NR concentration 90 nM)
Procedure, shortened: as §1

[5] = test system: RXRa homodimer (NR concentration 180 nM)
Procedure, shortened: as §1

[6] = test system: THRa:RXRa (NR concentration 90 nM, RXRa partner concentration 90 nM)
Procedure, shortened: as §1

[7] = test system: THRa homodimer (NR concentration 90 nM)
Procedure, shortened: as §1

[8] = test system: VDR:RXRa (NR concentration 270 nM, RXRa partner concentration 90 nM)
Procedure, shortened: as §1

[9] = test system: VDR homodimer (NR concentration 270 nM)
Procedure, shortened: as §1

Row | Sequence | PBM binding z-score [1] | PBM binding z-score [2] | PBM binding z-score [3] | PBM binding z-score [4] | PBM binding z-score [5] | PBM binding z-score [6] | PBM binding z-score [7] | PBM binding z-score [8] | PBM binding z-score [9]
1 | TCTTGTAGATCAACAGGAGGTTCAGAAAGATCGA | -0.296 | 0.00148 | -0.0996 | 0.388 | 0.331 | 0.0407 | -1 | 0.595 | 0.524
2 | TCTGCTAGGTTAGTTGGTCAGCTAACGAGCTGCC | -0.0655 | 0.00476 | -0.189 | -0.0929 | -0.323 | -0.551 | -1.24 | -0.449 | -1.15
3 | TCTTGTAGATCAAGCAGGCTAAGAAAGCCTGAGT | -0.885 | -0.605 | -0.521 | 0.402 | -0.67 | -0.805 | -0.733 | -0.214 | -0.349
4 | TCTATTAGTTGAACGGCAACCGACGAGTCCGTTT | -0.12 | 0.0941 | -0.2 | 1.53 | 0.254 | -0.127 | 0.107 | 0.759 | 0.971
5 | TCATATAGCTAAACAGGTGAAAGTCCGTAAGTTA | 0.282 | 0.0319 | -0.0908 | 0.797 | 0.266 | 0.318 | -0.358 | 0.43 | 0.105
6 | ATATCTAGGTAACAAGTTCAGTGAAAGAGAGGAC | 1.93 | 1.25 | 1.51 | 1.36 | 1.03 | 1.49 | 0.951 | 2.31 | 2.85
7 | CCGACAGGGGCATAAGGTTACCATAAGCCAGCCC | 2.13 | 2.36 | 1.62 | 0.428 | 2.01 | 2.43 | 1.43 | 1.1 | 0.293
8 | ACTCAAAGTTCAGGACGAGGTAACGTAAAGCACG | 3.56 | 4.83 | 5.29 | 3.38 | 3.39 | 4.03 | 1.98 | 3.22 | 2.46
9 | GCTAGTTGGTCAGTAAAAAGTCACACACCGGTCG | 1.33 | 0.522 | 0.701 | 0.212 | 0.223 | 0.00328 | -0.343 | 0.0507 | 0.168
10 | CGAGCTAGGTCAAGGACAGTGAATCTCCGCACGC | 2.95 | 3.8 | 4.67 | 1.27 | 2.28 | 3.02 | 1.62 | 0.904 | -0.0669
11 | CAAGCTAGGTCACCGGAAGGTCAAAGTCCGCATG | 5.19 | 8.48 | 7.81 | 1.93 | 6.91 | 4.5 | 2.79 | 6.18 | 3.87
12 | CAAACTAGGTCACCGGAAGGTCAACGTCCGCATG | 5.99 | 8.58 | 8.16 | 2.07 | 7.28 | 4.63 | 3.19 | 5.72 | 2.78
13 | GCTGCTAGGCCAACTGATGGTCAGCTAAAGCTCG | 0.279 | 0.0424 | 0.383 | -0.307 | -0.651 | -0.291 | -1.08 | -0.87 | -1.03
14 | TAGCTTAGGTCATTGGGCCAGTATAGTACGCATC | 3.1 | 4.29 | 4.56 | 2.23 | 3.26 | 3.37 | 2.15 | 2.4 | 1.36
15 | CTCGCAAGGTCGTGCTCAGGTGAGTATACCAAAC | 1.7 | 3.26 | 2.14 | 2.15 | 2.52 | 3.63 | 1.6 | 2.24 | 1.22
16 | ATATGAAGGTTACATCCGGGTCATTCAGGCTATG | 3.52 | 4.75 | 2.62 | 1.08 | 3.74 | 4.11 | 2.47 | 4.85 | 2.96
17 | CCTACTGGGCAAAAGGTCATTGATTCCAATGCTC | 4.53 | 5.81 | 5.23 | 0.966 | 6.04 | 3.09 | 0.51 | 4.44 | 1.72
18 | CGTCCAGGGTCAGAGAGGTCAGTGAATGCCGAGT | 5.27 | 6.18 | 6.48 | 2.79 | 6.28 | 4.29 | 2.13 | 7.46 | 5.45
19 | CATCGGAGGACAGAAGGTCAGAGCTGTCCGCTTT | 3.44 | 3.28 | 2.93 | -0.108 | 1.8 | 2.07 | 0.044 | 1.06 | 0.139
20 | TCTGCTAGGTCGGTTGGTCAGCTAACGAGCTGCC | 0.194 | 0.057 | 0.0646 | -0.000892 | -0.389 | -0.409 | -0.643 | -0.462 | -0.816
21 | ATATGTAGGTTATAGGGTCATTCAGTTTGCGCAT | 3.76 | 4.28 | 3.26 | 2.26 | 4.98 | 3.83 | 3.31 | 5.98 | 4.34
22 | CAAACTAGGTCACGATAGGTCAAAGTCGAATGAC | 4.88 | 6.44 | 6.71 | 2.13 | 5.99 | 4.65 | 2.39 | 5.51 | 2.02
23 | TCATACAGGTAAAAGGTGAAAGTCGGTGTGGTAA | 2.02 | 2.07 | 1.09 | 1.58 | 3.18 | 1.81 | 0.619 | 1.64 | 0.324
24 | ACTATTAGTTGAGACGTGGGCAACCGATAGGTTG | -0.524 | -0.179 | 0.239 | -0.00277 | -0.275 | -0.642 | -1.02 | -0.5 | -0.369
25 | TAGCCTGGGTCATGGGCCAGTATACCACGCGAAC | 2.24 | 3.99 | 3.38 | -1.06 | 3.73 | 2.39 | -0.0617 | 1.82 | -0.187
26 | AGTCAAAGTTCAAGACGAGGTAACGTAAAGCACG | 3.6 | 5.81 | 6.02 | 3.8 | 4.59 | 3.9 | 0.783 | 4.07 | 2.85
